High-throughput results from PubChem BioAssay.
Compounds with a hit are over-represented: about 21% of the library has one in this group of screens.
Shiga toxin inh: Shiga toxin inhibition; Vero cells, Shiga toxin protein synthesis inhibition reporter; inhibition, % at 38.7 µM; 290,000 tested, 9.2% active; AID 2315; in the data active means inhibition mostly above about 28%, no sharp cut-off; inactive means mostly below about 43%; further: 0% is about no effect
NS1 inh: influenza NS1 inhibition; 270,000 tested, 0.4% active; Potency, µM (top dose mostly 46.1 µM), for the others: at the highest dose activity, positive = more growth; calls by dose curve; further: potency means the concentration at half of the fitted maximal effect; actives are rising curves; nearly all actives have a fitted effect of over 50% in size
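In this qHTS, NS1 from influenza A is expressed in budding yeast, where it slows growth. Cells are switched from glucose to 2% galactose medium (pH 6.0, -URA), treated with compound, and growth recovery is read at OD600.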
Pf growth 96h: P. falciparum growth inhibition at 96 hour, primary screen for plastid delayed-death inhibitors; P. falciparum luciferase reporter growth, 96 h; Potency, µM (series often up to 28.7 µM), without a hit: top-dose activity change, negative = inhibition, hits mostly inhibitors; 320,000 tested, 6.9% active; AID 504834; further: potency means the concentration at half of the fitted maximal effect; on the % scale 0 is the no-effect control and ±100 the full control effect
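Compounds incubated with erythrocytes infected by luciferase-expressing P. falciparum (2% hematocrit, 0.05% parasitemia final) for 96 hours, 37 C in 5% CO2. Growth inhibition scored as decreased luciferase luminescence.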
Pf growth 48h: P. falciparum growth inhibition at 48 hours (one generation). 310,000 tested, 5.9% active. Potency, µM (top dose mostly 28.7 µM), for the others: top-dose activity change, negative = inhibition, usual class: inhibitors. P. falciparum luciferase growth in erythrocytes, 48 h; further: potency means the concentration at half of the fitted maximal effect; on the % scale 0 is the no-effect control and ±100 the full control effect
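Luciferase-expressing P. falciparum in infected erythrocytes (2% hematocrit, 0.1% parasitemia final) in RPMI 1640/0.5% Albumax were exposed to compound for 48 hours at 37 C, 5% CO2; growth read as luminescence.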
Cycloheximide cs: counter-screen hit for Shiga toxin inhibitors, cycloheximide | cell reporter, cycloheximide protein synthesis inhibition counterscreen | max response, % | 300,000 tested, 12% active | AID 2314; in the data active means max response mostly above about 13%, no sharp cut-off; inactive means mostly below about 14%; further: read at 38.3 µM for the half of the compounds with a filed dose; 0% is about no effect
Active calls of the source: *; ? = inconclusive; / = no result shown; [ ] = another dose, or the depositor's remark. Unless noted, the call rests on the fitted dose curve; in most records, active means well fitted inhibition curve with a large enough effect; inconclusive means small, poorly fitted or top-dose-only effect, or another doubt; inactive means no such curve, though single readings can be large or run the other way.

SMILES | Shiga toxin inh | NS1 inh | Pf growth 96h | Pf growth 48h | Cycloheximide cs
CCN(CC)C(=O)c1ccc(NS(=O)(=O)c2ccc3[nH]c(=O)[nH]c3c2)cc1 | -12 | 2% | 8.3µM* | 12µM* | -1
O=C(OCC(=O)N1CCN(c2ccccc2)CC1)c1nc(Cl)ccc1Cl | / | / | 34% | 13% | /
COc1ccc(/C=N/Nc2nc3ccccc3[nH]2)cc1OC | 73* | 18% | ? | 0.47µM* | 32*
C/C(N)=C(/C#N)C(=O)COC(=O)C1CCC(C(C)(C)C)CC1 (configuration not stated) | 56* | -15% | / | -12% | 16*
CCn1c(NCc2cccc(OC)c2OC)nc2ccccc21 | 26* | -4% | -20% | ? | 13
C/C(CC(=O)Nc1ccc2c(c1)OCCO2)=N\NC(=O)Cc1ccc(Cl)cc1 | 129* | -2% | ? | 7% | -2
COc1ccc(CNC(=O)c2onc(C)c2Cl)cc1 | 20 | -7% | 13µM* | -3% | -2
Cc1cccc(C)c1NC(=O)CN1CCN(CC(=O)NCC2(N3CCCCC3)CCCCC2)CC1 | / | / | 2% | ? | /
CCc1cc(C(=O)N2CCc3c([nH]c4ccccc34)C2c2ccc(OC)cc2F)no1 (configuration not stated) | -5 | 9% | ? | 52% | -4
Cc1ccc(S(=O)(=O)N2CCOCC2)cc1NC(=O)CN1CCN(C)CC1 | / | / | -23% | -22% | /
COc1ccc(-c2ccc(=O)n(Cc3c(F)cccc3Cl)n2)cc1 | 48* | -39% | -22% | 12% | 23*
Nc1ccc(Cl)cc1/C(=N/O)c1ccccc1 | -17 | 5% | ? | 23% | -2
COc1ccc2ccc3c(c2c1)N=CC1(O3)N(C)c2ccccc2C1(C)C (configuration not stated) | 34* | -27% | ? | -9% | 10
COC(=O)[C@H](CCSC)NC(=O)c1ccc(NC[C@@H](N)CS)cc1-c1ccccc1 | 6 | / | / | / | -8
CC1=C(C(=O)Nc2ccccc2)C(c2ccco2)C(C#N)=C(SCC(=O)Nc2cccc(C)c2C)N1 (configuration not stated) | 27 | ? | ? | 2.6µM* | 1
CCOC(=O)c1ccccc1NC(=O)COC(=O)CCC1CCCC1 | / | / | -2% | -15% | /
CN1CCN(CCC(=O)N/N=C/c2ccccn2)CC1 | -4 | 5% | ? | 0% | 0
CCC(c1ccccc1)c1nc(-c2ccccn2)no1 (configuration not stated) | 46 | -57% | 34% | 17% | 4
N/C(=N\NC(=O)c1cccc(F)c1)c1cc2ccccc2oc1=O | 34* | 4% | -17% | ? | 26*
O=C(CSc1nncs1)Nc1ccc2c(c1)OCCO2 | 58* | -1% | 12% | / | 59*
COc1cc(OC)c(C(=O)NCc2ccco2)cc1OC | -3 | 9% | -16% | -52% | 15
CCOC(=O)C1CCN(S(=O)(=O)c2ccc(OC)c(C(=O)N3CCCCC3)c2)CC1 | -10 | 1% | 2% | 6% | 1
Cc1[nH]n(C(C)(C)C)c(=O)c1Sc1ccc(Cl)cc1 | -21 | -178% | ? | ? | 2
CCOC(=O)c1c(NC(C)=O)sc2c(OCCN(CC)CC)c(Br)ccc12 | 7 | -4% | 89% | ? | -5
CCOc1ccc(-n2c(C)cc(/C=N/Nc3nc(C)cc(=O)[nH]3)c2C)cc1 | 9 | 6% | ? | 1.7µM* | -2
SMILES | Shiga toxin inh | NS1 inh | Pf growth 96h | Pf growth 48h | Cycloheximide cs
Cc1cc(C)c2cccc(NC(=S)NC(=O)c3ccccc3)c2n1 | -5 | -1% | 1.9µM* | 10µM* | 11
CCCCNC(=O)c1cc2cc(OC)ccc2[nH]1 | 23 | 3% | 25% | 29% | 14*
O=C(NCc1ccco1)c1ccc(S(=O)(=O)N2CCCCCC2)cc1 | / | / | 10µM* | 8.3µM* | /
COc1ccccc1NS(=O)(=O)c1cccc(C(=O)NCC(c2ccccc2OC)N2CCCC2)c1 (configuration not stated) | / | / | ? | 8.3µM* | /
O=C1Nc2ccccc2N(O)N1c1ccc(Cl)cc1 | -12 | 2% | 30% | 22% | -6
COC(=O)c1ccc(C)c(NC(=O)CCc2cc(OC)c(OC)c(OC)c2)c1 | -3 | -5% | 13% | -15% | 1
Cc1ccc(C(=O)NCCCNC(=O)COc2ccccc2Cl)cn1 | 3 | 1% | 11% | 0% | -7
C=CCOc1ccc(/C=C/C(=O)Nc2ccc(C(=O)NC)cc2)cc1 | -15 | 5% | ? | ? | -5
CCOC(CNc1c([N+](=O)[O-])c(=O)n(C)c(=O)n1C)OCC | -8 | -8% | 5% | -1% | -2
Cc1ccnc(NC(=O)c2ccc(C(=O)c3ccccc3)cc2)c1 | / | / | -26% | 11% | /
CCN(CC)C(=O)C1CCCN(c2ccc([N+](=O)[O-])cc2/C=N/NC(=O)c2cccc(Br)c2)C1 (configuration not stated) | 10 | ? | 2.1µM* | 4.1µM* | 6
c1csc(-c2nnc(-c3ccc(N4CCOCC4)cc3)o2)c1 | 63* | -20% | -32% | 19% | 47*
CCOCCCn1c(C)nc2c(c1=O)c1nc3ccccc3nc1n2-c1ccc2c(c1)OCCO2 | -25 | 3% | ? | 5.2µM* | -3
CCn1cc(/C=N/O)c(C)n1 | -8 | -4% | / | -8% | -1
CCCCc1nc2cc(C(=O)N3CCC(OCCOC)CC3)ccc2o1 | 73* | 2% | 9% | 10% | 28*
Cc1cc(Cl)ccc1NC(=O)c1ccc2c(c1)OCO2 | 77* | -8% | 62% | 86% | 26*
Cc1oc(C(C)(C)C)cc1C(=O)Nc1ccc2c(c1)OCCO2 | 102* | -52% | / | 29% | 53*
CSc1ccc(/C=N/NC(=O)C[n+]2ccccc2)cc1 | -3 | -3% | 37% | ? | 0
O=C(c1ccc(F)cc1)N1CCN2C(=O)c3ccccc3C12c1ccc(Cl)cc1 (configuration not stated) | -7 | 3% | 5.2µM* | 13µM* | -3
CC(C)(C)NC[C@@H](O)c1ccc(O)c(CO)n1 | / | -11% | -16% | -3% | /
